The values that follow come from PMC7862700, “An all-to-all approach to the identification of sequence-specific readers for epigenetic DNA modifications on cytosine”.

Assay in all cases: DAPPL (digital affinity profiling via proximity ligation, sequencing); 10 mM Tris-HCl pH 7.5, 50 mM NaCl, 1 mM DTT, 4% glycerol, room temperature, 30 min; GST-TFs on glutathione beads, 16-mer random dsDNA library, 0.1% formaldehyde crosslink after washing; high values mean tight binding
One assay deals with T1, FLI1 (Homo sapiens, UniProt Q01543 1-452).
T1 sequence: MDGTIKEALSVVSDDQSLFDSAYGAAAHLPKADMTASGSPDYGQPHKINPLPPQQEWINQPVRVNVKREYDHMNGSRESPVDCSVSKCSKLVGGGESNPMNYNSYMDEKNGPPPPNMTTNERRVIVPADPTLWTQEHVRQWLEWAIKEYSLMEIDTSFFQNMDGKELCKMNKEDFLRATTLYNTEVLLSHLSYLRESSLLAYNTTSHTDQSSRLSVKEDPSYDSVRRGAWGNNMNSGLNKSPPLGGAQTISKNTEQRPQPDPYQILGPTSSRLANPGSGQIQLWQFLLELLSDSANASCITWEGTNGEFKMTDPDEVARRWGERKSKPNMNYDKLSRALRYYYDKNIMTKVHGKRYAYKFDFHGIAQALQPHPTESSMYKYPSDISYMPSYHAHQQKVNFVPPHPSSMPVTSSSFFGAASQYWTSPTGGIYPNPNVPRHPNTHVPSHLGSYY
The following applies: protein: recombinant; tags: N-terminal GST; dsDNA, one strand shown. The method in brief:
(§1)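 Pools were built from human transcription factors expressed in yeast as GST fusions, captured on glutathione beads and DNA-barcoded, along with a tag-only sample. Incubation with 200 nmole of a 16-mer random double-stranded DNA library lasted 30 min at room temperature in Tris/NaCl/DTT/glycerol buffer, and was followed by washing, 0.1% formaldehyde crosslinking, proximity ligation, PCR amplification and Illumina NextSeq500 sequencing. Binding signal is the quotient of each hexamer's read frequency for a factor and its frequency for the tag-only sample.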

The next assay concerns the target T2, ELK1 (Homo sapiens, UniProt P19419 1-428).
T2 sequence: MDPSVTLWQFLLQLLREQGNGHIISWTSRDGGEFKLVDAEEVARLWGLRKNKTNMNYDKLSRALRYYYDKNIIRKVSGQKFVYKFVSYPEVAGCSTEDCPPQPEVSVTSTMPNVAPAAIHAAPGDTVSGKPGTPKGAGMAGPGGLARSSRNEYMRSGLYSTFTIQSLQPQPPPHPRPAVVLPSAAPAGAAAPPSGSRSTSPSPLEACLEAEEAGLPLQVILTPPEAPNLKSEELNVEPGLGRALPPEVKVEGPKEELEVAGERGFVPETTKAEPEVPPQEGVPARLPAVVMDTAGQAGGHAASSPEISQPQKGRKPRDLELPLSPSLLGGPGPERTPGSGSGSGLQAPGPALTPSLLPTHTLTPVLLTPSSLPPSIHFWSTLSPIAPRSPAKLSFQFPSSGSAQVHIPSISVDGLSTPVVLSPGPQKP
The following applies: protein: recombinant; tags: N-terminal GST; dsDNA, one strand shown. In outline:
as §1

Another assay has as its target T3, GABPA (Homo sapiens, UniProt Q06546 1-454).
T3 sequence: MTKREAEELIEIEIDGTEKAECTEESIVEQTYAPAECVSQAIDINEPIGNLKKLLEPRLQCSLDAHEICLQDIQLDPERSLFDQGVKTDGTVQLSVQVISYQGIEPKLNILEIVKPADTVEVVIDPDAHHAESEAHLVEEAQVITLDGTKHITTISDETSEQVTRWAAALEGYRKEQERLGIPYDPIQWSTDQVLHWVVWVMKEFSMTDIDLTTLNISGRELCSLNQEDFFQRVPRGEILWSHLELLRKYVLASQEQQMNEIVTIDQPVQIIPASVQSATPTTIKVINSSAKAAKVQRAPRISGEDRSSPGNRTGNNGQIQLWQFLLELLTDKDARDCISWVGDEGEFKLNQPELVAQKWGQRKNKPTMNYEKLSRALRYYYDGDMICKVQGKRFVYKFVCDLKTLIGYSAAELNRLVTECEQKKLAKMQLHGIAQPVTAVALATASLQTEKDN
The following applies: protein: recombinant; tags: N-terminal GST; dsDNA, one strand shown. In outline: as §1

For a further assay, the target named is T4, ERG (Homo sapiens, UniProt P11308 1-479).
T4 sequence: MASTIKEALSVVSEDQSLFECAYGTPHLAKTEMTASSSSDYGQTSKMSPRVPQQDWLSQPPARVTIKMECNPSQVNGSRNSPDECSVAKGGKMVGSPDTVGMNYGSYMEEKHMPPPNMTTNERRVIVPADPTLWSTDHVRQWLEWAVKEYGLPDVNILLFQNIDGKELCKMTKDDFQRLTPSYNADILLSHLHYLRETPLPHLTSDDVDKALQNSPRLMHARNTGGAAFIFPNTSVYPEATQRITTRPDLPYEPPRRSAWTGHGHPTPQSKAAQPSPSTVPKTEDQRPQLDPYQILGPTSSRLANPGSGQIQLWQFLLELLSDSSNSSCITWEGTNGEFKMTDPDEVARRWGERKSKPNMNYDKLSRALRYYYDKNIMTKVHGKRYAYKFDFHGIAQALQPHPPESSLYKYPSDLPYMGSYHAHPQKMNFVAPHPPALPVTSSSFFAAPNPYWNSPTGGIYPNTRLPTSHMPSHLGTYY
The note with it: protein: recombinant; tags: N-terminal GST; dsDNA, one strand shown. In outline: as §1

For the next assay, the target named is ELF1 (Homo sapiens, UniProt P32519 1-619). The following applies: protein: recombinant; tags: N-terminal GST; dsDNA, one strand shown. The method in brief: as §1
The target of the next assay is T5, EHF (Homo sapiens, UniProt Q9NZC4 1-300).
T5 sequence: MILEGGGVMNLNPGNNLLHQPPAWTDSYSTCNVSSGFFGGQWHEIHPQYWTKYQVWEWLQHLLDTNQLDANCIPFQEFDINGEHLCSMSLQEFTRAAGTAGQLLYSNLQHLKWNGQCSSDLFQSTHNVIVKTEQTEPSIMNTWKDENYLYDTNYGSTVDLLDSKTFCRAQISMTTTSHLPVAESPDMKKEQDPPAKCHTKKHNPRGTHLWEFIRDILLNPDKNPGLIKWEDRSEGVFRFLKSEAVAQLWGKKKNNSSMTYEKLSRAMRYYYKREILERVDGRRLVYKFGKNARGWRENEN
The note with it: protein: recombinant; tags: N-terminal GST; dsDNA, one strand shown. In outline:
as §1

The next assay has as its target SPI1 (Homo sapiens, UniProt P17947 1-270). The following applies: protein: recombinant; tags: N-terminal GST; dsDNA, one strand shown. The method in brief:
as §1

Another assay concerns the target SPIB (Homo sapiens, UniProt Q01892 1-262). The note with it: protein: recombinant; tags: N-terminal GST; dsDNA, one strand shown. The method in brief:
as §1

For a further assay, the target named is T6, ELK3 (Homo sapiens, UniProt P41970 1-407).
T6 sequence: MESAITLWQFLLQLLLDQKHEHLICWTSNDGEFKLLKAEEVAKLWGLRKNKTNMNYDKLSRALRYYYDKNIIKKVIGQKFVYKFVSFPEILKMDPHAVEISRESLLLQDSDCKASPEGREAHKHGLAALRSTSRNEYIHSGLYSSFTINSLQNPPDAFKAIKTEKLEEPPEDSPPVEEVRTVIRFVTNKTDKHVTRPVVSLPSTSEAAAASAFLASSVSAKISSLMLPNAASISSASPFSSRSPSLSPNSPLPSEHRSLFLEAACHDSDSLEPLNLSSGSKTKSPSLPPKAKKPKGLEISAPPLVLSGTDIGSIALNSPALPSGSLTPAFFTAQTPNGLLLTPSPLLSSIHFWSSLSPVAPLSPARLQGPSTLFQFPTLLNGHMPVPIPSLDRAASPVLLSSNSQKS
The note with it: protein: recombinant; tags: N-terminal GST; dsDNA, one strand shown. In outline:
as §1

Another assay has as its target T7, FEV (Homo sapiens, UniProt Q99581 1-238).
T7 sequence: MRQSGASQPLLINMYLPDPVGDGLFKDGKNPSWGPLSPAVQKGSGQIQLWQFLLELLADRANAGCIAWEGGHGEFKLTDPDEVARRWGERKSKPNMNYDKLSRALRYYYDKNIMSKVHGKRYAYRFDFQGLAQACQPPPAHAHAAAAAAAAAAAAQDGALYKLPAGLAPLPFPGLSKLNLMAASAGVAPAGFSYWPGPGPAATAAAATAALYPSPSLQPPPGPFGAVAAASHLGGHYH
The following applies: protein: recombinant; tags: N-terminal GST; dsDNA, one strand shown. The method in brief: as §1

The target of a further assay is ETV5 (Homo sapiens, UniProt P41161 1-510). The note with it: protein: recombinant; tags: N-terminal GST; dsDNA, one strand shown. The method in brief: as §1
A further assay concerns the target HSF1 (Homo sapiens, UniProt Q00613 1-529). The following applies: protein: recombinant; tags: N-terminal GST; chain copies: 3; dsDNA, one strand shown. The method in brief:
as §1

The target of a further assay is T8, SPIC (Homo sapiens, UniProt Q8N5J4 1-248).
T8 sequence: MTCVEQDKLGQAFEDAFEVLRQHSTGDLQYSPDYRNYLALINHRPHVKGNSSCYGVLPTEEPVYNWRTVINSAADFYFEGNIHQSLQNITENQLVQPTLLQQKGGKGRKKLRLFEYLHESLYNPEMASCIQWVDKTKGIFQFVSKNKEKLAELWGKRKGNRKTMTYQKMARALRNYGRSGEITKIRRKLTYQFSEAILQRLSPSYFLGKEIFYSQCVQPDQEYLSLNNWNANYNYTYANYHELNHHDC
The note with it: protein: recombinant; tags: N-terminal GST; dsDNA, one strand shown. In outline:
as §1

The next assay has as its target ELF4 (Homo sapiens, UniProt Q99607 1-663). The following applies: protein: recombinant; tags: N-terminal GST; dsDNA, one strand shown. The method in brief:
as §1

A further assay deals with T9, ELK4 (Homo sapiens, UniProt P28324-2 1-405).
T9 sequence: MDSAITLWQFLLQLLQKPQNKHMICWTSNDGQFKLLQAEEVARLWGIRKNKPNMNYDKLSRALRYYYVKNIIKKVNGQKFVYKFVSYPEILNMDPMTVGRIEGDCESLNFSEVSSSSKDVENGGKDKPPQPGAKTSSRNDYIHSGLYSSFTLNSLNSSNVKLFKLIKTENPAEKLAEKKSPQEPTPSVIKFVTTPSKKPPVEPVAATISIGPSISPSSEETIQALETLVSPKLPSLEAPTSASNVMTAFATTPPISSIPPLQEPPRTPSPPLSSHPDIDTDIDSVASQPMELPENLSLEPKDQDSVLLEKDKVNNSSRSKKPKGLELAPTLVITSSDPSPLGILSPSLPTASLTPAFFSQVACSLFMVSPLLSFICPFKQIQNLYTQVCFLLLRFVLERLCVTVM
The note with it: protein: recombinant; tags: N-terminal GST; dsDNA, one strand shown. In outline:
as §1

Another assay deals with T10, ETV2 (Homo sapiens, UniProt O00321 1-342).
T10 sequence: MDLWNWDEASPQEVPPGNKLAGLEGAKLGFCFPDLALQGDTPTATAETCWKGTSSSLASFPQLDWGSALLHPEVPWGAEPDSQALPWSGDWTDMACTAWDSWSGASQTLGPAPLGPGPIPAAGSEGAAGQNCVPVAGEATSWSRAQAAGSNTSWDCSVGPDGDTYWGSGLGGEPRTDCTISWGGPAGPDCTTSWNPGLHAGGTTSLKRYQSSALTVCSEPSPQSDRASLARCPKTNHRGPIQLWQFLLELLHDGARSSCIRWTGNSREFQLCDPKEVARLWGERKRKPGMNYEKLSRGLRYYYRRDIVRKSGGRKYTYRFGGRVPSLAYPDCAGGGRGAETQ
The note with it: protein: recombinant; tags: N-terminal GST; dsDNA, one strand shown. The method in brief: as §1

The next assay concerns the target T11, ELF3 (Homo sapiens, UniProt P78545 1-371).
T11 sequence: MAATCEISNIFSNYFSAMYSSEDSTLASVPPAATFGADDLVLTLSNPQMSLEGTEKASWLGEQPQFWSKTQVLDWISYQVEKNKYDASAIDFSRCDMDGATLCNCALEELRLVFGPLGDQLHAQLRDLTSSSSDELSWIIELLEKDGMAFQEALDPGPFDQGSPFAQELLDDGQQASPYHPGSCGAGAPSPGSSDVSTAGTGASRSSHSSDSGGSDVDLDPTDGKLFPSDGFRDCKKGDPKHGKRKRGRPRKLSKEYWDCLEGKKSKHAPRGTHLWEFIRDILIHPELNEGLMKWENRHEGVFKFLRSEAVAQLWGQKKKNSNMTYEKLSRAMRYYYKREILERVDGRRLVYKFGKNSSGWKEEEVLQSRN
The note with it: protein: recombinant; tags: N-terminal GST; dsDNA, one strand shown. In outline:
as §1

The next assay deals with ETV1 (Homo sapiens, UniProt P50549 1-477). The following applies: protein: recombinant; tags: N-terminal GST; dsDNA, one strand shown. In outline: as §1
Chain of ETV1 (P50549 whole entry): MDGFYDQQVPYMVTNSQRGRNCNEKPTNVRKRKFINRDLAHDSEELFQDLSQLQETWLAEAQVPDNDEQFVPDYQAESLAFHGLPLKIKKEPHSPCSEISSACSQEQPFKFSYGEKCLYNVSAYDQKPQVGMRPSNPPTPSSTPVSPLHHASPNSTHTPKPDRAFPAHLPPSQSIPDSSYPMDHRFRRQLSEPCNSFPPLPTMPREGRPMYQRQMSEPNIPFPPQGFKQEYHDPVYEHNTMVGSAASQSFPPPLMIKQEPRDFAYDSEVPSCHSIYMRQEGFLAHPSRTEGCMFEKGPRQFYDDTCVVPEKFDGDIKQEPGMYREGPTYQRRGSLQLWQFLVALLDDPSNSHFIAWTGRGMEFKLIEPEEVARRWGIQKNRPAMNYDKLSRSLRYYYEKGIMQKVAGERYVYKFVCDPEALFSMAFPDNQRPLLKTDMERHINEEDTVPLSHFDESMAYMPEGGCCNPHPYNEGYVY

Chain of HSF1 (Q00613 whole entry): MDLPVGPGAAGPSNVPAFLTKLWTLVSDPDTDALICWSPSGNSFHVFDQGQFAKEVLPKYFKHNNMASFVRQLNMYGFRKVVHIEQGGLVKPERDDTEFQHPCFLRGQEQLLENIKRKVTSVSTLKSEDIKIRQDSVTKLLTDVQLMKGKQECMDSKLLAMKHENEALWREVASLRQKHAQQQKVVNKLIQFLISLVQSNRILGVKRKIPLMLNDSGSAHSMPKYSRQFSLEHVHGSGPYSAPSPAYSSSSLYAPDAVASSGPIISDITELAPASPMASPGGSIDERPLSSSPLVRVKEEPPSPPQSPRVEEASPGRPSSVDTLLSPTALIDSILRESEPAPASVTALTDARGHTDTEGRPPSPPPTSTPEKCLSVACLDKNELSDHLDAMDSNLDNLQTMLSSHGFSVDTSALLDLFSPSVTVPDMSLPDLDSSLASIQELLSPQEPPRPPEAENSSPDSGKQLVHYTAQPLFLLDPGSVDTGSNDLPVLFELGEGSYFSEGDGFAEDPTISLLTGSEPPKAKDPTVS
Chain of ELF1 (P32519 whole entry): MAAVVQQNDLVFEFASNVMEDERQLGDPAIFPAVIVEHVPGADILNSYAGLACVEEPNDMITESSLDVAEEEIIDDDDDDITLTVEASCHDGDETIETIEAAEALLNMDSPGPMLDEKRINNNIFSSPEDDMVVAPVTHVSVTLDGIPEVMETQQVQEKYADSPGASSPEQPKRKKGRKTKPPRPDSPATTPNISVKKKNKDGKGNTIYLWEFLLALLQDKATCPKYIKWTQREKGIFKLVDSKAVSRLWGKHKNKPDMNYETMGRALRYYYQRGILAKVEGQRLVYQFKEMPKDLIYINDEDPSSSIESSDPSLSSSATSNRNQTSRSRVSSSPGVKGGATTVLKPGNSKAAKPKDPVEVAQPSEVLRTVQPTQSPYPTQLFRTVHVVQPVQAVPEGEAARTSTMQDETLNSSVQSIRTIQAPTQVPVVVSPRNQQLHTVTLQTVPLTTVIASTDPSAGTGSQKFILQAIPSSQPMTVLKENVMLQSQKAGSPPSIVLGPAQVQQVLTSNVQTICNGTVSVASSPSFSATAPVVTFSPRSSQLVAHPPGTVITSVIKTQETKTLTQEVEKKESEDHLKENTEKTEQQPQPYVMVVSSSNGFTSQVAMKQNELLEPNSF
Chain of ELF4 (Q99607 whole entry): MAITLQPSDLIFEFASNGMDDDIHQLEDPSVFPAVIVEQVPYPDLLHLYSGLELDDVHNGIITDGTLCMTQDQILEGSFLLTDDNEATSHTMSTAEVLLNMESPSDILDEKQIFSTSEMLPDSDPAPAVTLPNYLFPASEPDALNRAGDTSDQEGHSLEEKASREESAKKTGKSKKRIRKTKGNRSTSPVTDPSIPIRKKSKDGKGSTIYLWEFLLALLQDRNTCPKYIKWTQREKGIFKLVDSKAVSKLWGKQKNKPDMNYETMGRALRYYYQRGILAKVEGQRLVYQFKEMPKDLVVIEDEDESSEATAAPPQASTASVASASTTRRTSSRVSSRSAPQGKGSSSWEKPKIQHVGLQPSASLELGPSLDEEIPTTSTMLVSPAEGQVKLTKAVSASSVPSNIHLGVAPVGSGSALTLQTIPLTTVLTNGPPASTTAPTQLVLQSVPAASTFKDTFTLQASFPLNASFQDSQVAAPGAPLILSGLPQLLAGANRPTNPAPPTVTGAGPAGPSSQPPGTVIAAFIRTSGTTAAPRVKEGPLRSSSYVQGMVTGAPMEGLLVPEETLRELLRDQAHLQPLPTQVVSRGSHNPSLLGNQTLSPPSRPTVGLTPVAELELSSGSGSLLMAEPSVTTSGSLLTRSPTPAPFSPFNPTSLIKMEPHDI
Chain of SPIB (Q01892 whole entry): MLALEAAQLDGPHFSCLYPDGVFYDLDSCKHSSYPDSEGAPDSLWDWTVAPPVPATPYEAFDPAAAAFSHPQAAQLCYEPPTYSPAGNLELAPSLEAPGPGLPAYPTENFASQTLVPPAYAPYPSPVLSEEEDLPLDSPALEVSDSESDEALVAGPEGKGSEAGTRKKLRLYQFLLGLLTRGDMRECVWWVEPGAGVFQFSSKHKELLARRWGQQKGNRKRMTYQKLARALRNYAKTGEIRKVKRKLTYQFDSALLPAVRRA
Chain of ETV5 (P41161 whole entry): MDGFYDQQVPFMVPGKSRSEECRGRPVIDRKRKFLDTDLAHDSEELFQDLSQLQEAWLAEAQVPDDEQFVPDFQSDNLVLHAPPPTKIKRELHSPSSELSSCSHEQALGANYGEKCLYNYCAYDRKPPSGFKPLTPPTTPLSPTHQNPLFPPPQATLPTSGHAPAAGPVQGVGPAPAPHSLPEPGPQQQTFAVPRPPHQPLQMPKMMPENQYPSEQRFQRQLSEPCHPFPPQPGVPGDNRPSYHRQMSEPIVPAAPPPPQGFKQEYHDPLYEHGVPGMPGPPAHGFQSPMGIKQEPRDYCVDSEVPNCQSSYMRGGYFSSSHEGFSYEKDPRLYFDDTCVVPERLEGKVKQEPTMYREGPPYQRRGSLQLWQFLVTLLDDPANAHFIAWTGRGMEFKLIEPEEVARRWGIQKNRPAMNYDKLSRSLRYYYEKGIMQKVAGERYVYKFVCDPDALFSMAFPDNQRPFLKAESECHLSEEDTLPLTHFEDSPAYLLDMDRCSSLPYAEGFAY

On to CTCGCC, for which the binding signal in the assay with FLI1 was 1.16 fold enrichment (6-mer frequency, TF over GST control); with ELK1, 1.38 fold enrichment (6-mer frequency, TF over GST control); with GABPA it was 1.26 fold enrichment (6-mer frequency, TF over GST control); with ERG, 1.21 fold enrichment (6-mer frequency, TF over GST control); with ELF1, 1.25 fold enrichment (6-mer frequency, TF over GST control); with EHF, 1.19 fold enrichment (6-mer frequency, TF over GST control). The binding signal in the assay with SPI1 is 1.17 fold enrichment (6-mer frequency, TF over GST control); in the assay with SPIB, 1.24 fold enrichment (6-mer frequency, TF over GST control); with ELK3, 1.25 fold enrichment (6-mer frequency, TF over GST control); with FEV, 1.21 fold enrichment (6-mer frequency, TF over GST control); with ETV5 it was 1.23 fold enrichment (6-mer frequency, TF over GST control); with HSF1 it was 1.06 fold enrichment (6-mer frequency, TF over GST control). Besides, the binding signal in the assay with SPIC is 1.2 fold enrichment (6-mer frequency, TF over GST control); with ELF4, 1.29 fold enrichment (6-mer frequency, TF over GST control); with ELK4 it was 1.31 fold enrichment (6-mer frequency, TF over GST control); with ETV2, 1.32 fold enrichment (6-mer frequency, TF over GST control); in the assay with ELF3, 1.43 fold enrichment (6-mer frequency, TF over GST control); with ETV1, 1.26 fold enrichment (6-mer frequency, TF over GST control).
